Measured values reported in PubChem BioAssay (EPA / NIEHS).
The source made the active and inactive calls. Rule for the calls: active = hit-call score of the fitted dose curve at least 0.9, where 1 is the maximum; inactive = score below 0.9.

assay: CCTE_Shafer_MEA_acute_per_burst_spike_number_mean: CCTE's Neural Acute Assay for Average Number of Spikes Per Burst, Shafer Lab (AID 2284015);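 note: hits are decreases in mean spikes per burst versus baseline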
Protocol: CCTE_Shafer_MEA_acute assay is conducted using Axion Biosystems 48 well microelectrode array (MEA) plates and Maestro recording system. Each well of the MEA plate contains a grid of 16 microelectrodes embedded in the culture surface. Electrically active cells, such as neurons, can be cultured over the electrodes, and electrical activity in these cells can be recorded extracellularly. The spontaneous firing of neurons is captured from each electrode on a microsecond timescale providing both temporally and spatially precise data. […] The CCTE_Shafer_MEA_acute assay uses primary cultures of rat cortical neurons. As these cultures mature over time, neural networks develop functional activity and form cohesive networks in which electrical activity can be highly coordinated. Baseline 40-minute recordings are made on days post-plating 13 or 15, followed by a secondary 40-minute recording after chemical exposure.CCTE_Shafer_MEA_acute_per_burst_spike_number_mean is a component of the CCTE_Shafer_MEA_acute assay. It measures the average number of spikes (action potential firings) in a single-electrode burst (temporally-clustered group of spikes) during a recording in a microelectrode array (MEA) using Axion Biosystems Maestro 768 channel amplifier with the AxIS adaptive spike detector. The recordings before and after chemical treatment are used to calculate a percent change in the mean number of spikes per burst in each well.Data from the assay component CCTE_Shafer_MEA_acute_per_burst_spike_number_mean was analyzed into 1 assay endpoint. This assay endpoint, CCTE_Shafer_MEA_acute_per_burst_spike_number_mean, was analyzed in the negative analysis fitting direction relative to DMSO as the negative control and baseline of activity. Using a type of functional reporter, gain or loss-of-signal activity can be used to understand electrical activity.
Spontaneous activity in the cortical cultures was recorded using an Axion Biosystems Maestro 768 channel amplifier and Axion Integrated Studios (AxIS) v1.8 (or later) software. The amplifier recorded from all channels simultaneously (gain = 1200 x; sampling rate = 12.5 kHz/channel): raw signals were filtered with a Butterworth band-pass filter (300-5000 Hz), which filters out slower local field potentials leaving only fast potentials, i.e., "spikes", arising from extracellular currents associated with action potentials (Pine 2006; Wheeler and Nam 2011). On-line spike detection of filtered signals was conducted with the AxIS adaptive spike detector, using a threshold of 8x the root mean squared (rms) noise on each channel. Any electrodes with rms noise levels greater than 5 uV were grounded (e.g., no data were recorded). Once grounded, an electrode was grounded for the duration of the experiment. All recordings were conducted at 37 C. Wells were deemed usable if on the day of the exposure >/= 10 electrodes were active (defined as >/= 5 spikes/min). On DIV 13 or 15, a minimum of three wells from one cortical culture preparation were treated with each compound (0.03-40 uM). Prior to recording baseline activity, each mwMEA plate was placed in the Maestro at 37 C and allowed to sit for 20 min while firing rates stabilized. Baseline activity (40 min) was recorded before the addition of each compound. An additional 40 min of spontaneous activity was recorded in the presence of each compound. Changes in network parameters relative to baseline were assessed following compound treatment.

Compound | AC50 | outcome
CN(C)C(=O)NC1(c2ccccc2)CCN(CCC[C@]2(c3ccc(Cl)c(Cl)c3)CCCN(C(=O)c3ccccc3)C2)CC1 | 9.1 µM (active) | –
Nc1nc(=S)c2[nH]cnc2[nH]1 | 20 µM (active) | –
CN(C)C(=O)NC1(c2ccccc2)CCN(CC[C@@]2(c3ccc(F)c(F)c3)CN(C(=O)c3ccccc3)CCO2)CC1 | – | inactive
NC(=Nc1ccccc1)Nc1ccccc1 | – | inactive
c1ccc2occc2c1 | – | inactive
Cc1cc(Cc2ccc(N)c(C)c2)ccc1N | 30 µM (active) | –
COc1ccc(OC(F)(F)F)cc1CN[C@H]1CCCN[C@H]1c1ccccc1 | 5 µM (active) | –
OCC(CO)n1cnc(-c2ccc(F)cc2)c1-c1ccnc(Oc2ccccc2)n1 | – | inactive
Oc1ccc(O)cc1 | – | inactive
CC(C)COC(=O)CCCCC(=O)OCC(C)C | – | inactive
Cc1c(C)c2c(c(C)c1O)CCC(C)(COc1ccc(CC3SC(=O)NC3=O)cc1)O2 (stereo not drawn) | – | inactive
CSc1ccc(Oc2ccc(S(N)(=O)=O)cc2CN(C)C)cc1C | 36 µM (active) | –
O=C1OC(c2ccc(O)cc2)(c2ccc(O)cc2)c2ccccc21 | – | inactive
O=C(N[C@@H](c1ccccc1)[C@@H]1CCCCN1)c1cccc(C(F)(F)F)c1Cl | – | inactive
CCc1cc(C2=C(C(=O)O)N(c3ccccc3C(F)(F)F)S(=O)(=O)c3ccccc32)cc2c1OCO2 | – | inactive
C/C=C/c1ccc(OC)cc1 | – | inactive
CN(C)CCCN1c2ccccc2Sc2ccc(Cl)cc21 | – | inactive
O=C(O)CN(CC(=O)O)CC(=O)O | – | inactive
CC(N)=O | – | inactive
CCCCC(CC)COP(=O)(OCC(CC)CCCC)OCC(CC)CCCC (stereo not drawn) | – | inactive
Cc1ccc(-c2cc(C(F)(F)F)nn2-c2ccc(S(N)(=O)=O)cc2)cc1 | – | inactive
CCCC(=O)O | – | inactive
COC(=O)[C@H]1[C@H]2C[C@@H]3c4[nH]c5cc(OC)ccc5c4CCN3C[C@H]2C[C@@H](OC(=O)c2cc(OC)c(OC)c(OC)c2)[C@@H]1OC | 0.582 µM (active) | –
CCN(CC)CCOc1ccc(C(=C(Cl)c2ccccc2)c2ccccc2)cc1 | – | inactive
CC1=C(C)S(=O)(=O)CCS1(=O)=O | – | inactive
CC(C)NCC(O)c1ccc(O)c(O)c1 (stereo not drawn) | – | inactive
Cc1cc(SC2=C(O)C[C@@](CCc3ccc(N)cc3)(C(C)C)OC2=O)c(C(C)(C)C)cc1CO | – | inactive
Cc1ccc(C(C)(C)C)c(O)c1 | – | inactive
